Reference: ChEMBL document CHEMBL3988442, “University of Dundee, Small-Polar-MMV Screening Library” (2021)

target: AMP-activated protein kinase, AMPK (Homo sapiens) (UniProt P54646+O43741+P54619+Q9UGJ0+Q9Y478+Q13131+Q9UGI9); test: AMP-dependent Kinase enzyme assay. An in vitro enzyme assay that detects ADP turnover that is directly proportional to AMPK activity. This uses naive AMPK that is activated during the assay with MK-8722; type: functional; parameters: scale not given: direction of the effect not stated beside the values; conditions: 30 µM

SMILES | Percent Effect
CC(CNC(=O)CCCn1cncn1)N1CCc2ccccc2C1 (stereo not given) | 14.6%
Cc1cc(NC(=O)N2CCC[C@@H]2CO)nn1-c1cccc(Cl)c1 | -3.24%
CN(C)C(=O)CN1CCCC(c2nccnc2-c2cccc(Cl)c2)C1 (stereo not given) | 19.9%
Cc1noc(CS(=O)(=O)c2cc(F)ccc2F)n1 | -0.296%
CN1CCN(C2CCN(Cc3cn4ccccc4n3)CC2)C1=O | 41.9%
NC(=O)C1CCN(C(=O)CCSCc2ccccc2)CC1 | 8.64%
c1ccc(Cc2noc(-c3ccc(NCC4CCCOC4)nc3)n2)cc1 (stereo not given) | 6.64%
CCc1c(C)nn2c(O)cc(C3CCN(C(=O)c4cnn(C)c4)C3)nc12 (stereo not given) | 5.68%
CC(C)n1ccnc1C1CCN(c2nccc(C(F)(F)F)n2)CC1 | 15.9%
Cc1cc(C)c(C#N)c(N2CCC3(CCCN(CCO)C3=O)C2)n1 (stereo not given) | 8.35%
Cc1cc(C(=O)N(C)CCN(C)C(=O)OC(C)(C)C)oc1C | 5.9%
COC(=O)CCN(C)C(=O)c1csc(Cc2ccccc2F)n1 | -2.56%
Oc1cc(C2CCCCN2Cc2cccs2)nc(-c2ccncc2)n1 (stereo not given) | 1.11%
COc1c(F)cc(NC(=O)N2CCC(CSC)C2)cc1F (stereo not given) | 2.71%
O=C(NCCS(=O)(=O)N1CCN(c2ncccn2)CC1)C1CC1 | 1.52%
Cc1cccc(C(C(=O)NC(C)(C)CN2CCOCC2)N(C)C)c1 (stereo not given) | -14.1%
Cc1cccc(COc2ccc(C(C)NS(N)(=O)=O)cc2)c1 (stereo not given) | 7.65%
CC(c1ccc(F)cc1F)N1CCN(CCC(=O)NC(N)=O)CC1 (stereo not given) | -3.39%
Cc1cc(N2CCC3(CCCN(CCO)C3=O)C2)nc2ccccc12 (stereo not given) | 9.84%
O=C(NCc1sc2ccccc2c1Cl)c1cc2n(n1)CCNC2 | 10.8%
